Consider 35 compounds from PubChem BioAssay (EPA / NIEHS).

Records with an inconclusive call do not appear. Activity calls are given as the source filed them. Rule for the calls: active = hit-call score of the fitted dose curve at least 0.9, where 1 is the maximum; inconclusive = response in the unintended direction; inactive = score below 0.9.

Cytochrome P450 3A4 (Homo sapiens), sequence (P08684 whole entry, looked up): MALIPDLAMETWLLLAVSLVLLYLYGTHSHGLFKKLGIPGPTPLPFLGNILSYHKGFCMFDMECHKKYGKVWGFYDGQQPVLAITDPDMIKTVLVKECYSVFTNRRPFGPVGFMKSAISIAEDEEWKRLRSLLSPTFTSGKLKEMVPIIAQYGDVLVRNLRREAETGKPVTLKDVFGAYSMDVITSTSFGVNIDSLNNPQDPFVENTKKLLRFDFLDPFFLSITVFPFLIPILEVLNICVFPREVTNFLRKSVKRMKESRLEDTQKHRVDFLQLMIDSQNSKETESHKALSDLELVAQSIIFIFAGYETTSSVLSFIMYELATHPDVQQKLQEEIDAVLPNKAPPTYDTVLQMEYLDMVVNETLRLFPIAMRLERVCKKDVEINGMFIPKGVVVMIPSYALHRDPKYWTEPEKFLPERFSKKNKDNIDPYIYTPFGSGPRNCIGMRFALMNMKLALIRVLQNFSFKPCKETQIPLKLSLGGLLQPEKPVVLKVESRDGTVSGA

Read-out in this assay: Cytochrome P450 3A4 (Homo sapiens) (UniProt P08684)
The experiment in a line: CLD_CYP3A4_6hr: CellzDirect (CLD) Gene Expression Assay for xenobiotic metabolism (CYP3A4) at 6 hours (AID 2283680). Here is the method:
CLD_6hr is a cell-based, multiplexed-readout assay that uses hepatocyte, a human liver primary cell, with measurements taken at 6 hours after chemical dosing in a 96-well plate.CLD_CYP3A4_6hr is one of 16 assay component(s) measured or calculated from the CLD_6hr assay. It is designed to make measurements of mRNA induction, a form of inducible reporter, as detected with chemiluminescence signals by Quantitative Nuclease Protection Assay (qNPA) technology.Data from the assay component CLD_CYP3A4_6hr was analyzed at the endpoint, CLD_CYP3A4_6hr, in the positive analysis fitting direction relative to DMSO as the negative control and baseline of activity. Using a type of inducible reporter, gain-of-signal activity can be used to understand changes in the reporter gene as they relate to the gene CYP3A4. Furthermore, this assay endpoint can be referred to as a primary readout. To generalize the intended target to other relatable targets, this assay endpoint is annotated to the cyp intended target family, where subfamily is xenobiotic metabolism.
Human hepatocyte cultures were treated daily for two consecutive days with fresh dosing solutions containing appropriate concentrations of the 320 ToxCast chemicals (chemical identities were blinded to CellzDirect and other ToxCast collaborators), vehicle control (0.2% DMSO), and positive control inducers as summarized in Table 1. Due to the large number of treatment groups and chemicals examined, the ToxCast chemicals were divided into two groups (spanning two independent cultures of hepatocytes from separate donor preparations (Hu778: ToxCast plates 1 and 2; Hu776: ToxCast plates 3 and 4). Each preparation of human hepatocyte cultures was treated with respective vehicle control, medium only control, set of six positive controls/reference chemicals for the five hepatic receptor pathways, and a subset of eight of the ToxCast chemicals (indoxacarb, pyrithiobac-sodium, norflurazon, cyhalofop-butyl, methomyl, thiram, acetochlor, and propiconazole). These replicate data, coupled with internal replicates designed within the blinded ToxCast chemical library, provided additional data to evaluate interindividual differences between hepatocyte preparations and their potential impact on chemical profiles.Cell morphology and integrity were evaluated using phase-contrast microscopy as an indicator of hepatocyte cell health (Tyson & Green, 1987). Cultures for each treatment group (i.e., media, vehicle [0.2% DMSO], positive control inducers [multiple concentrations], and the ToxCast chemicals [multiple concentrations]) were observed and cell morphology was assessed relative to vehicle control cultures at each harvest time point (0, 6, 24, or 48 h). […] Images were evaluated at the conclusion of the study to assess changes in cell integrity and account for the effects of chemical exposure on uncharacteristic changes in concentration-dependent gene expression profiles. The results from these determinations of apparent cytotoxicity were annotated (yes/no) alongside the corresponding qNPA data for reference.At the conclusion of each treatment period, hepatocyte cultures (96-well) were washed with 1 volume of HBSS, lysed by addition of 25 ul ArrayPlate lysis buffer (HTG, Tucson, AZ), and 70 ul/well of Denaturation Oil, denatured by incubation at 95C for 10 min, and frozen at approximately -70C until analysis by nuclease protection assay (qNPA) (Roberts et al., 2007). For qNPA analysis, cell lysates were thawed at 50C for approximately 30 min, qNPA probes were added, and samples were incubated at 95C for 10 min to begin the detection process by denaturing the target RNA, dissociating the duplexes and secondary structure hybridization. At the conclusion of the hybridization period, S1 nuclease reagent was added to each sample to digest all nonprotected nucleotides at 50C for 60-90 min. […]
With `CCOC1Oc2ccc(OS(C)(=O)=O)cc2C1(C)C` (stereo not given), the call was inactive.
As to `Cc1[nH]c(=O)n(C(C)(C)C)c(=O)c1Cl`, the compound was classed as inactive.
Regarding `CNC(=O)CSP(=S)(OC)OC`, the result was inactive.
The same measure, in the same setting: the same measure for `O=C(Nc1ccccc1)Nc1cnns1`: “inactive”.
Broadly, the AC50 is the midpoint of the concentration-response curve, whichever way the signal moves. With `CCC(C)Nc1c([N+](=O)[O-])cc(C(C)(C)C)cc1[N+](=O)[O-]` (stereo not given), the AC50 was 1200 nM (active).
Still for that read-out and setting: the same measure for `CCN(CC)C(=O)SCc1ccc(Cl)cc1`: 20000 nM (active).
Turning to `CNC(=O)Oc1cccc(N=CN(C)C)c1`, the result was inactive.
On to `CCC(C)(C)C(=O)OC1=C(c2ccc(Cl)cc2Cl)C(=O)OC12CCCCC2`, for which the compound was classed as inactive.
The same measure, in the same setting: the same measure for `COP(=S)(OC)Oc1ccc([N+](=O)[O-])cc1`: “inactive”.
In the case of `CCc1ccc(C(=O)NN(C(=O)c2cc(C)cc(C)c2)C(C)(C)C)cc1`, the AC50 is 708 nM (active).
Take `CC[C@H](C)[C@H]1O[C@]2(C=C[C@@H]1C)C[C@@H]1C[C@@H](C/C=C(\C)[C@@H](O[C@H]3C[C@H](OC)[C@@H](O[C@H]4C[C@H](OC)[C@@H](O)[C@H](C)O4)[C@H](C)O3)[C@@H](C)/C=C/C=C3\CO[C@@H]4[C@H](O)C(C)=C[C@@H](C(=O)O1)[C@]34O)O2` (tested in a mixture with another compound): the compound was called inactive.
Turning to `ClC1C(Cl)C(Cl)C(Cl)C(Cl)C1Cl` (stereo not given), the outcome was inactive.
For `CCOCN(C(=O)CCl)c1c(C)cccc1CC`, the AC50 is 328 nM (active).
For `CCS(=O)(=O)c1cccnc1S(=O)(=O)NC(=O)Nc1nc(OC)cc(OC)n1`, the compound was called inactive.
Still for that read-out and setting: the same measure for `N#CN`: “inactive”.
For `CC(C)(C)C(O)/C(=C\c1ccc(Cl)cc1Cl)n1cncn1` (stereo not given), the AC50 was 1890 nM (active).
Turning to `OCCOc1ccccc1`, the result was inactive.
Still for that read-out and setting: then `CCCN(CCOc1c(Cl)cc(Cl)cc1Cl)C(=O)n1ccnc1`, with “inactive”.
Same read-out and setting: the same measure for `CCCN(CCC)c1c([N+](=O)[O-])cc(C(F)(F)F)cc1[N+](=O)[O-]`: “inactive”; for `CCC(C)(NC(=O)c1cc(Cl)c(C)c(Cl)c1)C(=O)CCl` (stereo not given): “inactive”.
Take `COC(=O)c1ccccc1S(=O)(=O)NC(=O)N(C)c1nc(C)nc(OC)n1`: the outcome was inactive.
In the case of `C#CCN1C(=O)COc2cc(F)c(N3C(=O)C4=C(CCCC4)C3=O)cc21`, the outcome was inactive.
On the same count and under the same terms, then `COP(=O)(OC)OC=C(Cl)Cl`, with “inactive”; and `CNC(=O)Oc1ccccc1OC(C)C`, with “inactive”.
With `C[C@H]1[C@H](c2ccc(Cl)cc2)SC(=O)N1C(=O)NC1CCCCC1`, the AC50 is 1900 nM (active).
With `O=C(O)COc1ccc(Cl)cc1Cl`, the AC50 is 490 nM (active).
As for `CCOc1nc(NC)nc(NC(=O)NS(=O)(=O)c2ccccc2C(=O)OC)n1`, the outcome was inactive.
As for `COc1nn(CSP(=S)(OC)OC)c(=O)s1`, the result was inactive.
For `O=S1OCC2C(CO1)C1(Cl)C(Cl)=C(Cl)C2(Cl)C1(Cl)Cl` (stereo not given), the AC50 was 9060 nM (active).
Still for that read-out and setting: then `CC(C)OC(=O)Nc1cccc(Cl)c1`, with 12200 nM (active).
With `CC1(C)C(C=C(Cl)Cl)C1C(=O)OC(C#N)c1ccc(F)c(Oc2ccccc2)c1` (stereo not given), the compound was classed as inactive.
The same measure, in the same setting: then `COP(=S)(OC)Oc1ccc(SC)c(C)c1`, with “inactive”; and `Cc1cc(C)nc(NC(=O)NS(=O)(=O)c2ccccc2C(=O)OC2COC2)n1`, with “inactive”; and `Clc1ccccc1-c1nnc(-c2ccccc2Cl)nn1`, with “inactive”.
For `O=C(O)CCCOc1ccc(Cl)cc1Cl`, the result was inactive.
